Source: PubChem BioAssay
A number with no mark means an inactive call. No rule for the calls is given here.

Each compound was assayed on Aerobactin synthetase IucA (Klebsiella pneumoniae, hypervirulent) (assay: biochemical IucA inhibition screen of LOPAC library by absorbance (AID 1346212;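 also: 100% = no compound wells and 0% = no enzyme wells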)). Details: IucA enzyme assay, absorbance (OD) readout; hits give low values;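 tested at 8 µM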.

Row | SMILES | remaining activity
1 | CN=c1nc(-c2ccccc2)n(-c2ccccc2)s1 | 109%
2 | CCc1c(C)[nH]c2c1C(=O)C(CN1CCOCC1)CC2 (stereo not given) | 121%
3 | N[C@@H](Cc1ccc(O)c(I)c1)C(=O)O | 121%
4 | COc1ccc(CCN(C)CCc2ccc(OC)c(OC)c2)cc1OC | 122%
5 | COc1ccc(Cl)cc1NC(=O)Nc1cc(C)nc2ccccc12 | 95%
6 | CC(=O)NNC(=O)N1Cc2ccccc2Oc2ccc(Cl)cc21 | 105%
7 | CN1[C@@H]2CC(OC(=O)[C@H](CO)c3ccccc3)C[C@H]1[C@@H]1O[C@@H]12 (stereo not given in full) | 105%
8 | CCOC(=O)C1=C(C)NC(C)=C(C(=O)OC)C1c1cccc([N+](=O)[O-])c1 (stereo not given) | 112%
9 | c1ccc2c(c1)CC(N1CCN(c3cccc4c3OCCO4)CC1)C2 | 108%
10 | CCCCC/C=C\C[C@@H](O)/C=C/c1cccc(C[C@@H](O)CCCCO)n1 | 92.2%
11 | OCCN1CCN(CCCN2c3ccccc3C=Cc3ccccc32)CC1 | 117%
12 | CC(=O)[C@H]1CCC2C3CC=C4C[C@@H](OS(=O)(=O)O)CC[C@]4(C)C3CC[C@@]21C (stereo not given in full) | 107%
13 | O=Nc1ccc2oc(=O)ccc2c1 | 103%
14 | COc1cc(C(=O)OCCCN2CCCN(CCCOC(=O)c3cc(OC)c(OC)c(OC)c3)CC2)cc(OC)c1OC | 116%
15 | COc1cccc(OC)c1OCCNCC1COc2ccccc2O1 (stereo not given) | 105%
16 | CC(=O)N[C@@H](Cc1c[nH]c2ccccc12)C(=O)OCc1cc(C(F)(F)F)cc(C(F)(F)F)c1 | 117%
17 | Cc1nc(N=Nc2ccc(C(=O)O)cc2)c(COP(=O)(O)O)c(C=O)c1O | 110%
18 | CCNC(=O)[C@H]1O[C@@H](n2cnc3c(N)nc(NCCc4ccc(CCC(=O)O)cc4)nc32)C(O)[C@H]1O (stereo not given in full) | 109%
19 | COc1cc(=O)n(C)c2c(OCC(O)C(C)(C)O)cccc12 (stereo not given) | 108%
20 | COc1ccc(CC(C)NCC(O)c2ccc(O)c(NC=O)c2)cc1 (stereo not given) | 102%

Row | SMILES | remaining activity
21 | CC(C)NC[C@@H](O)c1ccc(O)c(O)c1 | 119%
22 | Cc1cccc(C2CN(C)CCc3c2cc(O)c(O)c3Cl)c1 (stereo not given) | 105%
23 | CCCCNc1c(C(=O)OCC)c(C)nc2c1cnn2CC | 121%
24 | Cc1nc(N=Nc2ccc(S(=O)(=O)O)cc2S(=O)(=O)O)c(COP(=O)(O)O)c(C=O)c1O | 106%
25 | Cn1c(=O)c2[nH]c(-c3ccccc3)nc2n(C)c1=O | 124%
26 | O=C(O)CCC(C(=O)O)N1C(=O)c2ccccc2C1=O (stereo not given) | 121%
27 | COC(=O)[C@H](NC(=O)c1cc(-c2ccccc2)nc2ccccc12)c1ccccc1 | 97.3%
28 | CNC(=O)c1cc2c(cn1)[nH]c1ccccc12 | 97.3%
29 | CN(C)CC/C=C1/c2ccccc2Sc2ccc(Cl)cc21 | 115%
30 | CN(C)S(=O)(=O)c1ccc2c(c1)/C(=C/c1cc3c([nH]1)CCCC3)C(=O)N2 | 121%
31 | COc1ccccc1N1CCN(CCCCN2C(=O)c3ccccc3C2=O)CC1 | 113%
32 | Oc1cc(O)cc(/C=C/c2ccc(O)c(O)c2)c1 | 125%
33 | S=C(Nc1ccccc1)Nc1nccs1 | 125%
34 | Cn1c(=O)c2c(nc(/C=C/c3cccc(Cl)c3)n2C)n(C)c1=O | 88.1%
35 | C[C@H](NC(=O)/C(C#N)=C/c1ccc(O)c(O)c1)c1ccccc1 | 95.7%
36 | O=C(NCCO)c1ccc2c(c1)nc(Nc1cccc(Cl)c1)c1ccncc12 | 90%
37 | CCCCCN(CCCCC)C(=O)C(CCC(=O)O)NC(=O)c1ccc(Cl)c(Cl)c1 (stereo not given) | 110%
38 | Cn1ccnc1 | 101%
39 | O=C(OCCN1CCOCC1)C1(c2ccccc2)CCCCC1 | 123%
40 | CC(C)C[C@H](NC(=O)[C@H](O)[C@H](N)Cc1ccccc1)C(=O)O | 120%
